Hits are enriched below; roughly 6% of the tested compounds scored in any of these assays.
D1 PAM: potentiators of human D1 dopamine receptor; P21728; HEK293 TREx D1 cells, calcium flux, dopamine EC20 potentiation; potentiation, % at 10 µM; 360,000 compounds, 0.036% hits; AID 504651; in the data active = potentiation above about 30%; note: 0% is about no effect
D3 ag: agonists of human D3 dopamine receptor | D3R DiscoveRx beta-arrestin cells, luminescence, 90 min | max activation, % | 410,000 compounds, 0.58% hits | P35462; in the data active = max activation above about 30%; note: 0% is about no effect
Target sequence (P35462 whole entry, looked up): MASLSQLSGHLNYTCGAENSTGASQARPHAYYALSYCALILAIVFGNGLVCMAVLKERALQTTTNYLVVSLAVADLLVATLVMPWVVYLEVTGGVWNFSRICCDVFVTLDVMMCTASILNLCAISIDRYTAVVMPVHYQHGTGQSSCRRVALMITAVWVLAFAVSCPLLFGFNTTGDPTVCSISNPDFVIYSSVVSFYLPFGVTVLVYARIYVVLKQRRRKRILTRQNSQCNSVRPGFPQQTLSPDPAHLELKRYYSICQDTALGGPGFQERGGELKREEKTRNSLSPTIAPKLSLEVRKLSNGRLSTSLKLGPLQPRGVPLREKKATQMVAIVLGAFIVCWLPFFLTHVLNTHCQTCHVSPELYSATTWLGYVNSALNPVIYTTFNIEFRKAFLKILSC
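Agonist-mode cell screen: cells plated at 1500/well and incubated overnight at 37 °C, then exposed to library compounds for 90 min at 37 °C. Detection reagent was added for 30–60 min at room temperature, and luminescence was read.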
D1 antag: blocks dopamine activation of the human D1 receptor; P21728; HEK293 TREx D1 cells, calcium flux, dopamine EC80; hits give low values; activity change, negative = inhibition, % at 10 µM; 360,000 compounds, 3.2% hits; AID 504652; in the data active = activity change below about -30%; note: % is set by controls: 0 for no effect and ±100 for the full control effect
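Cells carrying a force-coupled, tetracycline-inducible human D1 receptor report calcium flux. Each well gets a 10 s baseline, compound with 180 s monitoring, then an EC80 dopamine stimulus with a second 180 s kinetic read.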
D3 antag: blocks the human D3 dopamine receptor. 360,000 compounds, 2.5% hits. D3R cells, DiscoveRx beta-arrestin luminescence, antagonist mode; hits give low values. P35462. AID 652054. max response, negative = inhibition, %; in the data active = max response below about -50%; inconclusive = no clear call, values can overlap the other calls; note: % is set by controls: 0 for no effect and ±100 for the full control effect
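Cells expressing the human receptor were seeded at 1500 cells/well, incubated overnight at 37 degrees C in 5% CO2, then exposed to library compounds with dopamine controls for 90 minutes at 37 degrees C before luminescent detection.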
D1 agonist: activates the human D1 dopamine receptor | activation, % at 2 µM | HEK293 T-REx D1 cells, calcium flux, agonist mode | 360,000 compounds, 1% hits | AID 504660 | P21728; in the data active = activation above about 30%; note: 0% is about no effect
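Inducible HEK293 T-REx D1 cells, force-coupled to calcium signalling, were plated at 4000 cells/well with tetracycline and held overnight at 30 C. After no-wash calcium dye loading, compound-evoked calcium rise over 180 s flagged agonists.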
* = called active by the depositor; u = inconclusive; x = no result given; ! = a repeat was not active.

SMILES	D1 PAM	D3 ag	D1 antag	D3 antag	D1 agonist
C/C(=N\Nc1nccnc1Cl)c1ccc([N+](=O)[O-])cc1	-4.8	-15.6	-61.1*	-29.3	0.3
CC(=O)Nc1nc(C2COc3ccccc3O2)cs1 (centres undefined)	-1.7	3.1	-16.2	11.9	3.3
Cc1ccc2c(c1)N(C(=O)CCC(=O)NCCN1CCOCC1)CC(C)O2 (centres undefined)	-5.2	3.1	-36.3*	0.2	0.4
O=C(COc1cccc(F)c1)NNC(=O)Cc1ccc(S(=O)(=O)N2CCOCC2)s1	-3.2	0.2	4.6	26.5	1.3
CC(=O)NC(c1ccc(C)cc1)c1cc(Cl)c2cccnc2c1O (centres undefined)	5.3	-14.7	-7.1	-79.3*	15.4
Cc1cc(Cl)c(OCCOCCN2CCN(C)CC2)c(Br)c1	-1.4	-21.7	7.0	0.8	3.7
CCN(CC)CCNC(=O)c1[nH]c2ccc(OCc3ccccc3)cc2c1C	-7.0	-8.9	-64.0*	-86.0*	126.2*
COc1ccc(CN2CCN(C(=O)c3cccs3)CC2)cc1	-6.1	-12.8	-7.5	-58.4*	0.9
Cc1cc(C(=O)COC(=O)C2=NNC(=O)CC2)c(C)n1-c1ccc(OC(F)F)cc1	-3.4	-4.8	-34.6*	17.1	11.2
O=S(=O)(NCCc1csc2nc(-c3ccc(Cl)cc3)nn12)c1ccc2c(c1)OCCO2	-1.8	0.2	x	x	12.9
CCN(CC)CCCNC(=O)c1cc(Nc2ccc(OC)cc2OC)nc2ccccc12	-8.9	-1.7	-11.9	-18.9	1.3
O=C(c1cccs1)c1cn(CCOc2ccccc2F)c2ccccc12	-2.2	-11.8	-11.3	x	13.6
Cc1ccc([N+](=O)[O-])cc1NC(=O)CN1CCC(C)CC1	7.7	-11.6	5.5	-84.3*	0.0
O=C1Nc2cc(C(=O)NCCCN3CCCC3)ccc2S/C1=C/c1cccc(Cl)c1	x	-2.4	x	-59.5*	x
COc1ccc2cc(C(=O)C3CCCN(C(=O)c4cncs4)C3)ccc2c1 (centres undefined)	-8.6	-17.4	4.9	u	3.5
Nc1nc2ccc([N+](=O)[O-])cc2[nH]1	-4.7	-4.4	10.5	-25.9	2.8
CCCCNS(=O)(=O)CCNCc1ccco1	x	43.1*	x	-9.2	x
O=C(OCc1ccccc1Cl)c1ccc(-c2nnn(Cc3ccccc3)n2)cc1	-2.6	2.4	-0.9	x	2.7
CCOC(=O)c1c(-c2ccccc2)oc2ccc(NS(=O)(=O)c3ccc(C)cc3C)cc12	0.9	4.0	8.7	x	5.6
COc1ccc(C(=O)N2CC3(C)CC2CC(C)(C)C3)cc1 (centres undefined)	-6.3	-1.5	-31.5*	13.5	1.0
CCOC(=O)CC[C@H](NC(=O)Cn1cnc2c(NCc3ccccc3)ncnc21)C(=O)OCC	x	-3.8	x	-29.3	x
COc1ccc(Cn2c(C3CCCCC3)nc3c(c(=O)c4ccccc4n3C)c2=O)cc1	15.2	1.6	19.2	-20.7	42.0*
COc1cccc(NC(=O)Cn2nc(C)c3c(C)n(-c4ccccc4)nc3c2=O)c1	-5.8	5.8	0.2	x	2.2
CC1(C(=O)NS(=O)(=O)c2cccc(C#N)c2)CCN1C(=O)c1ccc(C2CCCCC2)cc1 (centres undefined)	x	4.5	x	-11.9	x
COC(=O)c1ccc(N2CCN(S(=O)(=O)c3ccc(Br)cc3)CC2)c([N+](=O)[O-])c1	-2.1	5.8	-32.7*	-12.4	7.3
SMILES	D1 PAM	D3 ag	D1 antag	D3 antag	D1 agonist
COc1ccc([N+](=O)[O-])cc1/C=N/Nc1nn[nH]n1	-2.2	-1.9	23.4	u	6.1
CCOC(=O)N1CCC(NC(=O)c2ccc(Cl)cc2)CC1	-2.3	5.4	-7.6	2.1	2.9
CCOC(=O)N1CCC(Nc2c(NCCCN(CC)Cc3ccccc3)c(=O)c2=O)CC1	x	-16.0	12.7	-7.9	2.1
COc1ccccc1Nc1c2c(nc3ccc(NC(=O)c4cccc(OC)c4OC)cc13)CCCC2	0.5	53.6*	0.4	x	-1.7
Cc1occc1-c1nnc(SCC(=O)c2ccc(Cl)cc2)n1C	-3.1	-12.2	1.7	-55.6*	0.3
O=C(c1ccccc1)c1ccc(OCC(O)CNCc2cccc(Cl)c2)cc1 (centres undefined)	-1.7	6.3	-4.6	2.4	42.6*
C/C(=N\NS(=O)(=O)c1ccc(Cl)c([N+](=O)[O-])c1)c1ccc(C)o1	-0.1	7.5	-16.3	-70.4*	-2.2
COc1nc(C)ccc1-c1noc(-c2cccs2)n1	2.8	13.0	-34.6*	-14.1	2.2
Cc1c(C(=O)Nc2cc(F)cc(F)c2)cnn1-c1ccccc1	-8.0	1.7	-32.4*	-2.9	5.7
CC(C)(C)Cc1c(-c2cccc(Cl)c2)nc2ccc(Br)cn12	x	-16.2	x	-108.5*	x
Fc1ccccc1N1CCN(CC2CC3C=CC2C3)CC1 (centres undefined)	-24.7	11.8	-20.8	-71.2*	2.1
Cc1ccc(S(=O)(=O)N2CCN(CCNC(=O)C(=O)Nc3ccc(F)cc3)CC2)cc1	1.3	31.7*	-2.2	18.0	2.4
c1ccc(OCCN2CCN(Cc3nc(-c4ccc5c(c4)OCO5)no3)CC2)cc1	-2.0	72.5*	-3.3	u	1.9
CC(=O)/C(=N\Nc1ccccc1)Sc1nnc(-c2ccccc2)n1-c1ccccc1	-1.0	-5.8	2.9	-97.4*	3.5
CC1CCN(S(=O)(=O)c2ccc3c(c2)N(CC(=O)NCC(C)c2ccccc2)C(=O)CO3)CC1 (centres undefined)	-0.4	-5.7	5.3	x	3.8
COc1ccc(Nc2cc(C(=O)NCCCN(C)C3CCCCC3)c3ccccc3n2)c(OC)c1	-1.7	-19.1	-13.7	x	33.7*
CCN(C(=O)COC(=O)CCS(=O)(=O)c1ccc(C)cc1)C1CCS(=O)(=O)C1 (centres undefined)	-3.8	-3.7	-4.3	-5.0	5.2
O=C(Cc1ccccc1)N/N=C/c1cc2c(cc1Cl)OCO2	-11.0	-5.7	-40.2*	8.8	16.0
COC(c1ccccc1)(c1ccccc1)[C@H](Oc1nc(C)cc(C)n1)C(=O)O	x	8.1	x	x	x
Cc1ccccc1-c1nc(CNC(=O)Nc2ccccc2)c(C)o1	-0.3	2.6	-17.7	x	2.1
COc1cc(OC)c(NC(=O)CCCn2nc(C)c3sc4ccccc4c3c2=O)cc1Cl	-3.1	0.6	-70.6*	x	2.8
COc1ccccc1N(CC(=O)N1CCC(C)CC1)S(=O)(=O)c1ccc(C)cc1	-1.6	-3.4	6.5	x	5.9
O=C(c1ccc(F)cc1)N1CCCCC(Sc2nnnn2-c2ccccc2)C1=O (centres undefined)	-5.0	-4.8	-15.1	-18.7	4.7
CCOC(=O)c1c(SCCN2CCCC2)n(-c2ccccc2)c(=S)n(-c2ccccc2)c1=O	x	-17.0	x	-119.3*	x
O=C(NC(c1ccc(Cl)cc1)c1ccsc1)C1CCN(CCOc2ccc(Cl)cc2)CC1 (centres undefined)	x	-15.9	x	-84.3*	x
COc1ccc(S(=O)(=O)N(C)c2ccc(C(=O)N3CCCCC3)cc2)cc1	-4.7	37.7*	-14.8	23.2	6.9
Cc1ccc(NC(=O)CN2CCCN(Cc3cc(C)ccc3C)S2(=O)=O)c(Cl)c1	-0.6	-2.3	1.6	x	5.1
